Bioassay records: PubChem, several laboratories
This is a sample that favours compounds with a hit; in the whole collection about 4.5% have one here.
PfHsp40 yeast = rescue of yeast from PfHsp40 toxicity, primary screen, S. cerevisiae, ATP luminescence; S. cerevisiae expressing PfHsp40, growth rescue; growth rescue, % at 12.5 µM; actives 0.68% (n = 340,000); in the data active = growth rescue above about 28%, passing the limit was not always enough;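 note: yeast W303a lacking pdr1 and pdr3 grown in galactose medium; growth measured after three days at 30 °C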
GDH-TPI counter = GDH-TPI coupling enzyme inhibitors, primary screen, artefact control for M. tuberculosis FBA inhibitor project, biochemical, absorbance, full deck; GDH-TPI coupled enzyme counterscreen, NADH absorbance; inhibition, % at 4.8 µM; actives 1.2% (n = 360,000); AID 588335, 2011; in the data active = inhibition above about 30%
BJeLR lethal = MLPCN primary cell-based screen for lethality selective to Ras in HRASV12 cells; BJeLR (HRASV12) viability, CellTiter-Glo ATP luminescence, 48 h; AID 1554, 2009; inhibition, % (test concentration not listed); actives 0.17% (n = 300,000); in the data active = inhibition above about 50%
Mtb FBA inh = Mtb FBA enzyme inhibitors, primary screen, biochemical, fluorescence, strain H37Rv. inhibition, % at 1 µM. AID 588726, 2011. purified M. tuberculosis FBA, fluorescence read-out. actives 2.3% (n = 360,000); in the data active = inhibition above about 27%
Target sequence (P9WQA3 whole entry, looked up): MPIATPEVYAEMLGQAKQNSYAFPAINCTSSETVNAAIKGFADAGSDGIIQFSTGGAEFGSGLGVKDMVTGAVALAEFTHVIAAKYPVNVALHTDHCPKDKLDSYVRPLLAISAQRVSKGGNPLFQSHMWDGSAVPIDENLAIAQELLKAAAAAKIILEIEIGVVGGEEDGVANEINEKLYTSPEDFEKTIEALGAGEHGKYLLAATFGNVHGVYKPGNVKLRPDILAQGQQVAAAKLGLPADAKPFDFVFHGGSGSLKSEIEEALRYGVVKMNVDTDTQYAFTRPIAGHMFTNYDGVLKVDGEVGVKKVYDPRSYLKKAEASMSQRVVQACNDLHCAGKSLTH
PrPC TRFRET = inhibitors of human cell surface prion protein PrPC, primary screen, cell-based, TR-FRET | actives 0.43% (n = 370,000) | inhibition, % at 13.8 µM | AID 720596, 2013 | TR-FRET read-out; in the data active = inhibition above about 24%
PrP UTR inh = inhibition of PrP 5' UTR reporter expression; cell-based PrP 5' UTR mRNA reporter, plate reader; inhibition, % (concentration not given with the values); actives 0.35% (n = 340,000); in the data active = inhibition above about 52%
Hits are given with their value; n = inactive; x = no result given; + = active, no number.

SMILES	PfHsp40 yeast	GDH-TPI counter	BJeLR lethal	Mtb FBA inh	PrPC TRFRET	PrP UTR inh
Cc1cccn2c(=O)c(C=Nc3ccccc3)c(NCc3ccco3)nc12	n	n	n	39	x	n
COc1ccc(/C=N/NC(=S)Nc2c(C)n(C)n(-c3ccccc3)c2=O)cc1OC	n	n	n	n	n	n
Cn1cccc1CC(=O)N/N=C/c1cccc2ccccc12	n	n	n	n	n	n
O=C(Cc1cccs1)NC(Cc1c[nH]c2ccccc12)C(=O)O (centres undefined)	n	n	n	n	n	n
CCOc1ccc(/C=C2\SC(=S)N(NS(=O)(=O)c3ccccc3)C2=O)cc1OC	60	n	n	n	n	n
COc1ccc(C(=O)Nc2ccc3ccccc3c2)c(OC)c1	59.6	n	n	n	n	n
COc1ccc(S(=O)(=O)NC2CCSc3ccccc32)cc1OC (centres undefined)	n	n	n	n	n	n
CCOC(=O)[C@@]12CCCC3=C1N(CCC3)C(=O)[C@H]2CC(=O)NCCCOC	x	x	x	x	n	x
COc1ccc(/C=C/C(=O)c2c(O)ccc3c(C)cc(=O)oc23)cc1	n	37.5	n	n	n	n
Cc1nc(NC(=O)/C=C/c2ccco2)sc1C	n	32	n	n	n	n
CCCCOCCCNC(=O)C[C@H]1C[C@@]2(C(=O)OC)C(=C[C@H](C3CCCC3)O[C@@H]2C)N(Cc2cccc3ccccc23)C1=O	x	x	x	x	n	x
Cc1ccc(-c2nc(C(F)(F)F)cc(=O)[nH]2)cc1	n	n	n	n	n	n
O=C(c1ccccc1F)N1CCN(c2cccc(C(F)(F)F)c2)CC1	121	n	n	n	n	n
CCOC(=O)C1CCCN(C2CC(=O)N(c3cccc(C(F)(F)F)c3)C2=O)C1 (centres undefined)	44	n	n	n	n	n
COc1ccc(CCN(Cc2cccs2)S(=O)(=O)c2ccc(C)c(C)c2)cc1OC	x	x	x	x	n	x
COc1ccc(/C=C2/SC(=S)N(CCC(=O)O)C2=O)cc1	n	n	n	n	n	62.8
S=c1[nH]nc(-c2ccc3ccccc3n2)o1	n	38	n	n	n	n
Cc1cc(C(=O)O[C@@H]2CCC[C@@]3(C(=O)N(Cc4ccccc4)c4ccccc43)[C@H]2NC(=O)CCc2ccccc2)no1	x	x	x	x	n	x
Cc1ccc(-n2c(Cl)c(Cl)nc(Cl)c2=O)cc1	42	n	x	n	x	n
CC(C)CNc1oc(-c2ccccc2Cl)nc1C#N	n	n	n	n	n	n
N#Cc1c(N)n(C2CCCCC2)c2nc3ccccc3nc12	n	n	n	117.5	n	n
Cc1ccccc1CN1CCCCC(NC(=O)c2ccc(N(C)C)cc2)C1=O (centres undefined)	x	x	x	x	n	x
CC(C)=CC(O)C/C(C)=C/COc1ccc2ccc(=O)oc2c1 (centres undefined)	n	n	n	83.0	n	n
COc1ccccc1-c1c(C)oc2c(CN3CCCCC3C)c(O)ccc2c1=O (centres undefined)	n	n	n	145.0	n	n
Cc1ccc(C(=O)N(C)CC(=O)Nc2cccc(C)c2C)o1	n	n	n	n	n	n
CCN(CC)c1ccc(/C=N/NC(=O)c2nnn(-c3nonc3N)c2C(C)C)c(O)c1	n	n	88	n	n	n
CCOC(=O)c1cc2c(=O)n3cccc(C)c3nc2n(Cc2ccco2)c1=NC(=O)c1ccc(C)cc1	n	n	x	n	x	n
O=S(=O)(Nc1nc2ccccc2nc1NCC1CCCO1)c1ccccc1 (centres undefined)	n	40.5	n	n	n	n
O=C(NCCc1ccccc1)c1ccc(=O)oc1	n	75	n	n	n	n
